Results filed as inconclusive are left out. The source made the active and inactive calls. The call rests on the fitted dose curve; in most records, active means well fitted curve in the direction sought with a large enough effect; inconclusive means small, poorly fitted or top-dose-only effect, or another doubt; inactive means no such curve, though single readings can be large; an effect the other way counts as inactive or inconclusive.
Columns and labels:
[1] = P-glycoprotein substrates identified in KB-8-5-11 adenocarcinoma cell line, qHTS therapeutic library screen (AID 1346987); conditions: outcome: dose series up to 44.5 µM; further: series mostly up to about 44 µM; on the % scale 0 is the no-effect control and ±100 the full control effect; nearly all actives have a fitted effect of over 65% in size
How it was run: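 Steps: plate 500 KB-8-5-11 cells/well in DMEM + 10% FCS (colchicine removed); pin compounds in dose-response; incubate 72 h, 37 degree C, 5% CO2; add CellTiter-Glo, 5 min; read luminescence.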

[2] = NS1 protein of Zika virus - qHTS assay to identify small molecule inhibitors in human HEK 293 cells (AID 1347053);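 further: series mostly up to about 46 µM; plate controls were infected untreated cells for no effect and uninfected cells for full effect; nearly all actives have a fitted effect of over 55% in size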
How it was run: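 HEK 293 cells pretreated with compound for 1 h, then infected with ZIKV MR766 (MOI 0.5) for 24 h at 37 C. NS1 detected by TR-FRET with two anti-NS1 antibodies; normalized to uninfected (0%) and infected (100%) wells.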

[3] = qHTS of pediatric cancer cell lines to identify multiple opportunities for drug repurposing: Primary screen for TC32 cells (AID 1347089); further: on the % scale 0 is the no-effect control and ±100 the full control effect; nearly all actives have a fitted effect of over 60% in size
How it was run: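 Measured quantity: luminescence from CellTiter-Glo, reflecting metabolically active TC32 cells following 48 h of compound. Curves came straight from multi-point titrations, with 8 or 11 points in primary and 11 in confirmatory screening.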

[4] = qHTS of pediatric cancer cell lines to identify multiple opportunities for drug repurposing: Primary screen for DAOY cells (AID 1347090);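 further: series mostly up to about 46 µM; plate controls were DMSO for no effect and bortezomib for full effect; nearly all actives have a fitted effect of over 55% in size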
How it was run: (§1)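 Viability measured as metabolically active cells via CellTiter-Glo luminescence following 48 hours of compound exposure, 11-point dilutions in confirmatory testing. 500-1,000 cells/well plated 5 hours before dosing; controls were DMSO and 2.3 µM bortezomib.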

[5] = qHTS of pediatric cancer cell lines to identify multiple opportunities for drug repurposing: Primary screen for SJ-GBM2 cells (AID 1347091);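 further: plate controls were DMSO neutral control for no effect and bortezomib for full effect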
How it was run: as §1

[6] = qHTS of pediatric cancer cell lines to identify multiple opportunities for drug repurposing: Primary screen for A673 cells (AID 1347092); further: on the % scale 0 is the no-effect control and ±100 the full control effect; nearly all actives have a fitted effect of over 45% in size
How it was run: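 Cells are plated, rested 5 h, dosed by pintool, incubated 48 h, then lysed with CellTiter-Glo and read by luminescence. DMSO is the neutral control; bortezomib at 2.3 uM final is the positive control.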

[7] = qHTS of pediatric cancer cell lines to identify multiple opportunities for drug repurposing: Primary screen for SK-N-MC cells (AID 1347093);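 further: series mostly up to about 46 µM; plate controls were DMSO neutral control for no effect and bortezomib for full effect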
How it was run: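 Metabolically active cells were quantified by ATP-dependent luminescence (CellTiter-Glo, 15 min at room temperature) following 48 h treatment. Cells had been plated at 500-1,000 per well and settled for 5 h beforehand.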

[8] = qHTS of pediatric cancer cell lines to identify multiple opportunities for drug repurposing: Primary screen for BT-37 cells (AID 1347094);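 further: series mostly up to about 57 µM; plate controls were DMSO for no effect and bortezomib for full effect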
How it was run: (§2)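 Following a 5-hour attachment period, cells at 500-1,000/well received compounds and were cultured for 48 hours. CellTiter-Glo was added and luminescence read to estimate viable, metabolically active cells.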

[9] = qHTS of pediatric cancer cell lines to identify multiple opportunities for drug repurposing: Primary screen for NB-EBc1 cells (AID 1347095);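 further: plate controls were DMSO neutral control for no effect and bortezomib for full effect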
How it was run: as §2

[10] = qHTS of pediatric cancer cell lines to identify multiple opportunities for drug repurposing: Primary screen for U-2 OS cells (AID 1347096);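 further: plate controls were DMSO wells for no effect and bortezomib positive control wells for full effect; nearly all actives have a fitted effect of over 50% in size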
How it was run: (§3)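 Viability after 48 h compound treatment at 37C, 500-1,000 cells/well, read as ATP luminescence with CellTiter-Glo. Primary screens used 11-point (MIPE, 0.78 nM-46 µM) or 8-point (NPC, 0.59 nM-46 µM) final concentrations; follow-up screens used 11-point dilutions.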

[11] = qHTS of pediatric cancer cell lines to identify multiple opportunities for drug repurposing: Primary screen for SK-N-SH cells (AID 1347098);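 further: DMSO served as neutral control and bortezomib at 2.3 µM as positive control; on the % scale 0 is the no-effect control and ±100 the full control effect; nearly all actives have a fitted effect of over 65% in size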
How it was run: (§4)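 Cells (500-1,000/well) rested 5 h, then received compounds for 48 h; metabolically active cells were measured by CellTiter-Glo luminescence. Final concentrations spanned up to 46 µM (MIPE, 11-point) or 0.59 nM-46 µM (NPC, 8-point) in primary screens, 11-point in follow-ups.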

[12] = qHTS of pediatric cancer cell lines to identify multiple opportunities for drug repurposing: Primary screen for NB1643 cells (AID 1347099);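 further: plate controls were DMSO neutral control for no effect and bortezomib positive control for full effect; nearly all actives have a fitted effect of over 50% in size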
How it was run: as §2

[13] = qHTS of pediatric cancer cell lines to identify multiple opportunities for drug repurposing: Primary screen for LAN-5 cells (AID 1347100);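 further: plate controls were DMSO neutral control for no effect and bortezomib positive control for full effect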
How it was run: as §3

[14] = qHTS of pediatric cancer cell lines to identify multiple opportunities for drug repurposing: Primary screen for BT-12 cells (AID 1347101);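 further: plate controls were DMSO for no effect and bortezomib positive control for full effect; nearly all actives have a fitted effect of over 25% in size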
How it was run: as §4

[15] = qHTS of pediatric cancer cell lines to identify multiple opportunities for drug repurposing: Primary screen for Rh18 cells (AID 1347102); further: on the % scale 0 is the no-effect control and ±100 the full control effect; nearly all actives have a fitted effect of over 65% in size
How it was run: as §3

[16] = qHTS of pediatric cancer cell lines to identify multiple opportunities for drug repurposing: Primary screen for RD cells (AID 1347104);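 further: plate controls were DMSO for no effect and bortezomib for full effect; nearly all actives have a fitted effect of over 55% in size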
How it was run: as §2

[17] = qHTS of pediatric cancer cell lines to identify multiple opportunities for drug repurposing: Primary screen for MG 63 (6-TG R) cells (AID 1347105); further: on the % scale 0 is the no-effect control and ±100 the full control effect; nearly all actives have a fitted effect of over 50% in size
How it was run: as §2

[18] = qHTS of pediatric cancer cell lines to identify multiple opportunities for drug repurposing: Primary screen for Saos-2 cells (AID 1347097); further: on the % scale 0 is the no-effect control and ±100 the full control effect; nearly all actives have a fitted effect of over 40% in size
How it was run: as §2

[19] = qHTS of pediatric cancer cell lines to identify multiple opportunities for drug repurposing: Primary screen for OHS-50 cells (AID 1347103);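 further: plate controls were DMSO neutral control for no effect and bortezomib positive control for full effect; nearly all actives have a fitted effect of over 40% in size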
How it was run: as §4

CCOc1cc(NC(C)=O)ccc1C(=O)OC
inactive: outcome [1] | outcome [2] | outcome [3] | outcome [4] | outcome [5] | outcome [6] | Potency [7] | outcome [8] | outcome [9] | outcome [10] | outcome [11] | Potency [12] | outcome [13] | outcome [14] | outcome [15] | outcome [16] | outcome [17]

CCCCCCCCCCOc1cc2c(=O)c(C(=O)OCC)c[nH]c2cc1OCC
inactive: outcome [1] | activity change, negative = inhibition [2] -16.6% [at 4.81 µM] | activity change, negative = cytotoxic [3] 8.44% [at 4.81 µM] | activity change, negative = cytotoxic [4] -4.32% [at 4.84 µM] | activity change, negative = cytotoxic [5] 5.74% [at 4.84 µM] | activity change, negative = cytotoxic [6] -6.98% [at 4.84 µM] | activity change, negative = cytotoxic [7] -8.08% [at 4.84 µM] | activity change, negative = cytotoxic [8] 9.52% [at 6.03 µM] | activity change, negative = cytotoxic [9] 9.4% [at 4.84 µM] | activity change, negative = cytotoxic [10] 0.999% [at 4.84 µM] | activity change, negative = cytotoxic [11] 2.61% [at 6 µM] | activity change, negative = cytotoxic [12] 5.42% [at 4.84 µM] | activity change, negative = cytotoxic [13] 22.4% [at 4.84 µM] | activity change, negative = cytotoxic [14] 6.24% [at 6.03 µM] | activity change, negative = cytotoxic [15] 5.32% [at 4.84 µM] | activity change, negative = cytotoxic [16] 5.98% [at 4.84 µM] | activity change, negative = cytotoxic [17] -13.3% [at 4.84 µM]

CC1(c2ccccc2)OC(C(=O)O)=CC1=O (centres undefined)
inactive: outcome [1] | outcome [2] | outcome [3] | outcome [4] | outcome [5] | outcome [6] | Potency [7] | outcome [8] | outcome [9] | outcome [10] | outcome [18] | Potency [12] | outcome [13] | outcome [14] | outcome [19] | outcome [16] | outcome [17]

CCOC(=O)[C@H](CCc1ccccc1)N[C@@H](C)C(=O)N1Cc2cc(OC)c(OC)cc2C[C@H]1C(=O)O
inactive: outcome [1] | outcome [2] | outcome [3] | outcome [4] | outcome [5] | outcome [6] | Potency [7] | outcome [8] | outcome [9] | outcome [10] | outcome [11] | Potency [12] | outcome [13] | outcome [14] | outcome [19] | outcome [16] | outcome [17]

O=C(O)c1ccc[n+]([O-])c1
inactive: outcome [1] | outcome [2] | outcome [3] | outcome [4] | outcome [5] | outcome [6] | Potency [7] | outcome [8] | outcome [9] | outcome [10] | Potency [12] | outcome [13] | outcome [14] | outcome [15] | outcome [19] | outcome [16] | outcome [17]

CC1(C)[C@@H](OC(=O)CCC(=O)O)CC[C@]2(C)[C@H]3C(=O)C=C4[C@@H]5C[C@@](C)(C(=O)O)CC[C@]5(C)CC[C@@]4(C)[C@]3(C)CC[C@@H]12
inactive: outcome [1] | outcome [2] | outcome [3] | outcome [4] | outcome [5] | outcome [6] | Potency [7] | outcome [8] | outcome [9] | outcome [10] | outcome [18] | Potency [12] | outcome [13] | outcome [19] | outcome [16] | outcome [17]

NCc1ccc(S(N)(=O)=O)cc1
inactive: outcome [1] | outcome [2] | outcome [3] | outcome [4] | outcome [5] | outcome [6] | Potency [7] | outcome [8] | outcome [9] | outcome [10] | outcome [11] | Potency [12] | outcome [13] | outcome [14] | outcome [15] | outcome [16] | outcome [17]

Nc1ncnc2c1ncn2[C@@H]1O[C@H](COP(=O)(O)O)[C@@H](O)[C@H]1O
inactive: outcome [1] | outcome [2] | outcome [3] | outcome [4] | outcome [5] | outcome [6] | Potency [7] | outcome [8] | outcome [9] | outcome [10] | outcome [11] | Potency [12] | outcome [13] | outcome [14] | outcome [15] | outcome [19] | outcome [16] | outcome [17]

C[N+](C)(C)CC(O)CC(=O)[O-] (centres undefined)
inactive: outcome [1] | outcome [2] | outcome [3] | outcome [4] | outcome [5] | outcome [6] | Potency [7] | outcome [8] | outcome [9] | outcome [10] | outcome [11] | Potency [12] | outcome [13] | outcome [14] | outcome [15] | outcome [19] | outcome [16] | outcome [17]

COCC(=O)Nc1c(I)c(C(=O)NCC(O)CO)c(I)c(C(=O)N(C)CC(O)CO)c1I (centres undefined)
inactive: outcome [1] | outcome [2] | outcome [3] | outcome [4] | outcome [5] | outcome [6] | Potency [7] | outcome [8] | outcome [9] | outcome [10] | outcome [11] | Potency [12] | outcome [13] | outcome [15] | outcome [19] | outcome [16] | outcome [17]

NC(=O)NC1NC(=O)NC1=O (centres undefined)
inactive: outcome [1] | outcome [2] | outcome [3] | outcome [4] | outcome [5] | outcome [6] | Potency [7] | outcome [8] | outcome [9] | outcome [10] | outcome [11] | Potency [12] | outcome [13] | outcome [14] | outcome [15] | outcome [19] | outcome [16] | outcome [17]

Cn1cc(C(=O)[C@@H]2CCc3nc[nH]c3C2)c2ccccc21
inactive: outcome [1] | outcome [2] | outcome [3] | outcome [4] | outcome [5] | outcome [6] | Potency [7] | outcome [8] | outcome [9] | outcome [10] | outcome [18] | Potency [12] | outcome [13] | outcome [14] | outcome [15] | outcome [16] | outcome [17]

CC(=O)N[C@@H](Cc1ccc(O)cc1)C(=O)O
inactive: outcome [1] | outcome [2] | outcome [3] | outcome [4] | outcome [5] | outcome [6] | Potency [7] | outcome [8] | outcome [9] | outcome [10] | outcome [11] | Potency [12] | outcome [13] | outcome [14] | outcome [15] | outcome [19] | outcome [16] | outcome [17]

CC(C(=O)O)c1ccc2c(c1)Cc1cccnc1O2 (centres undefined)
inactive: outcome [1] | outcome [2] | outcome [3] | outcome [4] | outcome [5] | outcome [6] | Potency [7] | outcome [8] | outcome [9] | outcome [10] | outcome [11] | outcome [13] | outcome [14] | outcome [15] | outcome [19] | outcome [16] | outcome [17]

CC(C)(C)NCC(O)COc1cccc2c1CCC(=O)N2 (centres undefined)
inactive: outcome [1] | outcome [2] | outcome [3] | outcome [4] | outcome [5] | outcome [6] | Potency [7] | outcome [8] | outcome [9] | outcome [10] | outcome [11] | Potency [12] | outcome [13] | outcome [14] | outcome [15] | outcome [19] | outcome [16] | outcome [17]

From PubChem BioAssay (NCATS)
